High-throughput results as filed in PubChem BioAssay.
Most compounds without a hit are left out; they make up all but 7.7% or so of the library.
TbPYK inhibitor: qHTS of Trypanosoma Brucei Inhibitors | AID 624173, 2012 | 410,000 compounds, 0.12% hits | Potency, µM (doses to about 76.8 µM), inactives show at the top dose activity, negative = inhibition, hits mostly inhibitors | pyruvate kinase (Trypanosoma brucei), Q57TT1 | TbPYK enzyme, Kinase-Glo Plus ATP luminescence, 45 min; also: potency is read from the fitted curve at half-maximal effect; nearly all actives have a fitted effect of over 50% in size
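Glycolytic pyruvate kinase of T. brucei was incubated with substrate, test compound and 130 uM ADP for 45 minutes at room temperature. Luminescent Kinase-Glo Plus signal was measured after 10 minutes.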
FMDV inh: High Throughput Screening for Foot and Mouth Disease Virus Antivirals | FMDV antiviral cell-based qHTS | Potency, µM (series often up to 57.9 µM), inactives show at the top dose activity change, negative = inhibition, usual class: inhibitors | 410,000 compounds, 1.2% hits | AID 1159524, 2015; calls by dose curve; tested in HEK293T cells; also: read-out not given here; potency is read from the fitted curve at half-maximal effect; nearly all actives have a fitted effect of over 45% in size
HCMV inh: qHTS Assay for inhibitors of the human cytomegalovirus (HCMV); HFF cells, HCMV-luciferase reporter, 72 h; stronger effect = lower value; activity change, negative = inhibition, % at 57.5 µM; 410,000 compounds, 4.5% hits; AID 1259415, 2018; in the data active = activity change below about -60%; inconclusive = no clear call, values can overlap the other calls; inactive = above about -39%
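After 16 h attachment at 37C, HFF cells received test compound and HCMV-luciferase (1 PFU/cell); reporter luminescence read 72 h later, data normalized against buffer-only and known inhibitor Salinomycin.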
Sm TGR block: qHTS Assay for the Inhibitors of Schistosoma Mansoni Peroxiredoxins; purified TGR, DTNB reduction, TNB absorbance 405 nm; 360,000 compounds, 3% hits; Potency, µM (series often up to 114 µM), without a hit: at the top dose activity change, negative = inhibition, hits mostly inhibitors; AID 485364, 2010; Schistosoma mansoni thioredoxin glutathione reductase (TGR), Q962Y6; also: potency is read from the fitted curve at half-maximal effect; nearly all actives have a fitted effect of over 60% in size
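TGR 20 nM + NADPH 100 uM (dispensed conc.), cpd preinc 15 min RT; start with NADPH (500 uM addition) then DTNB (15 mM addition). Kinetic TNB absorbance, 405 nm filter. Four-parameter Hill fit across titration.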
Giardia FBPA inh: qHTS Assay for Inhibitors of Fructose-1,6-bisphosphate Aldolase from Giardia Lamblia. AID 2451, 2010. 290,000 compounds, 0.71% hits. A8B2U2. Potency, µM (titrated, usually from 59.6 µM), for the others: at the top dose activity, negative = inhibition, most hits filed as inhibitors. purified Giardia FBPA; also: potency is read from the fitted curve at half-maximal effect; nearly all actives have a fitted effect of over 55% in size
Target sequence (A8B2U2 whole entry, looked up): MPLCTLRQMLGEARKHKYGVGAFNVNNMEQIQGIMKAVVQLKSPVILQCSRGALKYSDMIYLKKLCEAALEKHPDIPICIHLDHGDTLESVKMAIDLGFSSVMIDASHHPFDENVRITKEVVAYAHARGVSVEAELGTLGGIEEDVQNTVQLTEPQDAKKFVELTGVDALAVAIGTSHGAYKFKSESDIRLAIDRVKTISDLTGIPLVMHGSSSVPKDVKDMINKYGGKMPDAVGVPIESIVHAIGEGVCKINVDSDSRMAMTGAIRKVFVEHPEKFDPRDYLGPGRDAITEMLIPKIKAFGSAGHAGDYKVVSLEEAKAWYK
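Giardia FBPA (40 nM reagent) was preincubated 10 min at RT with compound (up to 57.5 uM final), then substrate plus GAPDH/TPI/NAD/arsenate coupling system with diaphorase/resazurin was added; resorufin fluorescence (525/598 nm) was read after 20 min.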
RE007 growth inh: qHTS Assay for Inhibitors of the HIV-1 protein Vpr. S. pombe RE007 Vpr strain, BacTiter-Glo ATP luminescence, 24 h. Potency, µM (doses to about 92.2 µM), for the others: at the top dose activity change, negative = less growth, hits mostly inhibitors. 360,000 compounds, 0.21% hits. AID 651644, 2012; active = well fitted falling curve with a large enough effect; inconclusive = small, poorly fitted or top-dose-only effect; inactive = no such curve, though single readings can be large or run the other way; also: potency is read from the fitted curve at half-maximal effect; nearly all actives have a fitted effect of over 50% in size
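Fission yeast strain RE007, carrying one chromosomally integrated HIV-1 vpr copy, was seeded at OD 0.01 in PMG+AL medium with 23 nL pinned compound. After 24 h at 30 °C and 99% humidity, viability was read by BacTiter-Glo luminescence.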
Numbers without * were called inactive; ? = inconclusive; . = not tested or not shown; ! = repeats disagree; [ ] = dose if it differs, or a comment. Unless noted, calls follow the shape of the dose curve; as a rule, active = well fitted curve in the direction sought with a large enough effect; inconclusive = small, poorly fitted or top-dose-only effect, or another doubt; inactive = no such curve, though single readings can be large; an effect the other way counts as inactive or inconclusive. % is scaled to controls: 0 for no effect and ±100 for the full control effect.

SMILES	TbPYK inhibitor	FMDV inh	HCMV inh	Sm TGR block	Giardia FBPA inh	RE007 growth inh
CC1(C)CC(=O)c2c(O)cc(OCc3ccc(Br)cc3)cc2O1	6%	14%	-109*	3%	0%	-1%
O=C(Nc1ccc(CN2CCOCC2)cc1)c1ccc(Br)o1	-1%	33%	67	-19%	-2%	-9%
Cc1cc(C)c(Cn2c3ccccc3c3cnn(CC(=O)NCc4ccccn4)c(=O)c32)c(C)c1	-4%	?	-62*!	1%	4%	1%
CC(C)(O)C#Cc1ccc(CN2CCc3nnc(CCNC(=O)c4ccco4)n3CC2)cc1	.	10%	.	.	.	.
COc1ccc(CCNC(=S)Nc2cccc3ccccc23)cc1	-6%	21%	-26	-3%	-3%	-10%
C[C@@H](C(=O)Nc1ccc2ccccc2c1)[C@H]1C[C@]1(C)[C@H](NC(=O)c1ccccc1)c1ccccc1	.	.	.	.	-6%	.
c1ccc(Nc2scc(-c3ccccc3)[n+]2Cc2ccco2)cc1	-4%	11%	20	40µM*	-16%	-19%
CCn1c(CN2CCC(C)CC2)nc2cc(NC(=O)c3cccc([N+](=O)[O-])c3)ccc21	-7%	?	-9	3%	.	.
O=C(/C=C/c1ccc(Cl)cc1)NC1CC2CCC1C2 (stereo unspecified)	1%	41%	-38	-1%	-23%	5%
CN(C)C(=O)c1ccc(-c2nc(N(C)C)c3ccccc3n2)cc1	.	57%	.	.	-19%	.
COc1ccc(C(=O)NC(=S)SCC(=O)O)cc1	-19%	2%	7	?	?	14%
Cc1nnc2ccc(N3CCN(C(=O)c4ccccc4)CC3)nn12	-4%	-17%	8	-6%	-5%	4%
CCCCc1c(-c2ccc(OC)c(OC)c2)ncn1CCc1ccccc1OC	1%	?	-94*	.	.	?
COc1ccc(-n2c(/C=C/c3ccccc3F)nc3cc(OC)c(OC)cc3c2=O)cc1Cl	-3%	-12%	15	-1%	.	.
COc1ccccc1CNC(=O)C1CCN(C2=NS(=O)(=O)C(c3ccc(C)c(C)c3)=C2C)CC1	5%	?	-64*	1%	.	.
NC(=O)C1C(=O)c2ccccc2C1(C[N+](=O)[O-])c1ccccc1 (stereo unspecified)	3%	-2%	-101*	.	.	-13%
Cc1ccccc1NC(=O)c1ccc2nc(Cc3ccccc3)oc2c1	5%	3%	-30	-1%	.	.
O=C(CC(Sc1ccc(Br)cc1)C(=O)O)c1ccc(Br)cc1 (stereo unspecified)	.	.	.	0.28µM*	-2%	.
COc1cccc2cc(C(=O)C3=C(O)C(=O)N(Cc4ccco4)C3c3cccnc3)oc12 (stereo unspecified)	4%	2%	.	25µM*	10%	-6%
Cc1ccccc1OCc1nnc(SCc2cc(=O)c3ccc(C)c(C)c3[nH]2)n1C	-12%	-35%	0	49%	.	.
Cc1ccc(N2C(S)=C(C#N)C(=O)NC2c2cccs2)cc1 (stereo unspecified)	-17%	0%	?	-4%	?	5%
C[C@@H](NC(=O)/C(C#N)=C/c1ccc(O)c(O)c1)c1ccccc1	-12%	-19%	-98*	-17%	-5%	0%[18.4 µM]
CC(=O)c1nn(-c2cccc(Br)c2)cc1C(=O)c1ccc(C)cc1	.	8%	-69*	-7%	-2%	-14%[3.69 µM]
CCOC(=O)CNC(=O)c1cc2c(=O)oc3ccccc3c2s1	1%	-4%	2	9%	.	.
O=C(Nc1nc2n(n1)C(c1ccc(F)cc1)C=C(c1ccccc1)N2)c1cccc([N+](=O)[O-])c1 (stereo unspecified)	-8%	-25%	-19	2%	.	.
SMILES	TbPYK inhibitor	FMDV inh	HCMV inh	Sm TGR block	Giardia FBPA inh	RE007 growth inh
CC(=O)NC(Nc1c(C)n(C)n(-c2ccccc2)c1=O)C(Cl)(Cl)Cl (stereo unspecified)	1%	-6%	5	40µM*	-12%	-19%
O=C1CCCN1CC(O)CS(=O)(=O)c1ccccc1 (stereo unspecified)	-2%	13%	-6	16%	2%	11%
CCC(C)N(Cc1ccc(OC)cc1OC)S(=O)(=O)c1cc(Br)ccc1Br (stereo unspecified)	.	.	-25	.	.	.
O=C(/C=C/c1ccccc1)N(Cc1ccc(Cl)cc1)C1CCS(=O)(=O)C1 (stereo unspecified)	-3%	-15%	4	0%	-1%	4%
CC(=O)Nc1ccc(N(C(=O)c2ccco2)C(C(=O)NC2CCCC2)c2cccs2)cc1 (stereo unspecified)	0%	-1%	-35	-4%	5%	15%
CCOC(=O)NC(N(O)c1cccc(Cl)c1)C(Cl)(Cl)Cl (stereo unspecified)	-6%	-15%	-10	28µM*	-14%	2%
Cc1oc(C(C)(C)C)cc1C(=O)NC(Cc1ccccc1)C(=O)O (stereo unspecified)	1%	9%	-77*	0%	13%	7%
Cc1nc(-c2cccc(NC(=O)c3ccco3)c2)cs1	-2%	5%	-87*	-4%	.	-23%
C/C(=N\NC(=O)c1ccoc1C)c1cccnc1	-3%	11%	-4	-3%	3%	-2%
CC(C)C(=O)NC(c1cccs1)c1cc([N+](=O)[O-])c2cccnc2c1O (stereo unspecified)	-17%	-25%	.	-19%	?	0%
CCN1CCc2c(sc(-n3cccc3)c2C(C)NC(=O)Nc2ccccc2C)C1 (stereo unspecified)	-11%	27%	-67*	-35%	.	.
COCC(=O)N1CCC2(CCCN(c3ccccn3)C2)CC1	3%	-12%	.	.	-21%	.
COc1ccc(CN2CCN(c3ncc(C(=O)Nc4ccccc4)o3)C2=O)cc1	.	.	12	.	.	.
CCN(CC)c1cc(C)c2cc(NC(=O)c3cccc(OC)c3)ccc2n1	-4%	0%	-71*	-1%	.	.
Cc1ccc(NC(=O)C2CCCN(c3cnccn3)C2)cc1Cl (stereo unspecified)	0%	-12%	-17	3%	.	.
CCCCCCCCN[C@@H](C)[C@H](O)c1ccc(SC(C)C)cc1	.	.	.	.	-2%[21.7 µM]	.
O=C1/C(=C/c2ccc(F)cc2)SC(=S)N1CC(=O)N1CCCCC1c1cccnc1 (stereo unspecified)	2%	-1%	-83*	-10%	.	12%
CS(=O)(=O)Nc1nc2n(n1)C(c1ccccc1)C=C(c1ccc(Br)cc1)N2 (stereo unspecified)	-13%	-4%	.	22µM*	-6%	10%
Cc1ccc(Cl)cc1-c1cc(C(=O)NCc2cc(C(F)(F)F)cc(C(F)(F)F)c2)[nH]n1	-6%	40µM*	-10	.	.	-7%
COc1ccc(-c2cc(C(F)F)n3ncc(C(=O)N4CCc5ccccc54)c3n2)cc1	-10%	-17%	21	11µM*	-1%	-1%
COc1cccc(C(=O)Nc2ccc(Cl)c(-c3nc4ccccc4[nH]3)c2)c1	4%	?	-89*	7%	.	.
NC(=O)[C@@H]1CCCN1	.	.	.	.	-2%	.
